PubChem BioAssay (NCI)
The panel holds about 83,000 compounds, 20% with a hit somewhere; the sample as a whole holds those more often.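 Method: cells in 96-well plates; compound added at one concentration; 48 h incubation; percent growth measured; values under 10 scored active.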 Unmarked numbers belong to inactive results. The source made the active and inactive calls.

tested on: UACC-62 melanoma; assay: NCI-60 one-dose screen, 48 h (100 = growth as untreated, 0 = no growth, -100 = all killed); settings: 10 µM
Protocol: Growth inhibition of the UACC-62 human tumor cell line is measured as a screen for anti-cancer activity. Cells are grown in 96 well plates and exposed to the test compound for 48 hours. Compounds are tested at a single concentration, which is 10^-5 M for most compounds. The reported endpoint is percent growth (GI% or GIPRCNT), where numbers from 0 - 100% represent growth inhibition, and numbers from -100% - 0 represent cell death. For example, a value of 40 represents 60% growth inhibition. A value of 0 means no net growth occurred over the course of the experiment. A value of -40 indicates 40% of cells at the beginning of the experiment died by the end of the experiment. A value of -100 means all cells are dead at the end of the experiment.
NCI-60 Human Tumor Cell Lines Screen was performed using the standard one-dose NCI protocol, which is described in more detail at https://dtp.cancer.gov/discovery_development/nci-60/default.htm.
Compounds with GIPRCNT values below 10 were considered active. Activity score was based on GIPRCNT using the following formula: […]
Score is 0 for GIPRCNT values of 100 or above, 50 for GIPRCNT values of 0, and 100 for GIPRCNT values of -100.

| Structure (SMILES) | growth |
| --- | --- |
| C=C[C@@]12CN3CC[C@]1(O)[C@@](C(=O)OC)(CO2)c1[nH]c2ccccc2c1C3 | 63.9% |
| O=C(/C=C/Nc1ccccc1)c1ccc2c(c1)Nc1ccccc1S2 | 68.9% |
| CN1CCN(c2ccc(Nc3nc(NCCCNC(=O)c4ccc(Cl)cc4)c4sccc4n3)cc2)CC1 | 86% |
| Nc1nc(Nc2ccc(Cl)cc2)n(Cc2cccc(Br)c2)n1 | -82.3% (active) |
| O=C(CSc1nnc(-c2c[nH]c3ccccc23)n1-c1ccccc1)Nc1ccc(C(=O)/C=C/c2ccccc2Cl)cc1 | 72.1% |
| OCc1[nH]nc2cc(Nc3ncc4ccc(Br)c(OC5CCC(O)CC5)c4n3)ccc12 (stereo not given) | -89.2% (active) |
| O=C(c1ccc(O)cc1)C1[C@H](c2ccc(Br)cc2)[C@@H](c2ccccc2)NC12C(=O)Nc1ccccc12 (stereo not given in full) | 50.9% |
| COc1ccc(CN2[C@@H](C(=O)NCc3ccc(C(=O)NO)cc3)Cc3c([nH]c4ccccc34)[C@@H]2C)cc1 | -20.9% (active) |
| O=C(Nc1nc2ccc([N+](=O)[O-])cc2s1)Nc1ccccc1I | 3.63% (active) |
| Nc1nc(Nc2ccccc2)nn1Cc1c(Cl)cccc1Cl | 33.5% |
| O=C(Nc1cc(Cl)cc(Cl)c1)Nc1cc(Cl)cc(Cl)c1 | -66.1% (active) |
| CN1CCN(Cc2ccc(NC(=O)c3cncc(C#Cc4cnc5ccc(N[C@H]6CCOC6)nn45)c3)cc2C(F)(F)F)CC1 | -93.3% (active) |
| O=c1[nH]c2ccccc2cc1CSc1ccc(Nc2nccc(-c3ccc4c(c3)OCO4)n2)cc1 | 96.2% |
| CCOC(=O)C1=C(N)N(c2ccc(C)cc2)C2=C(C(=O)CC(C)(C)C2)C1c1ccccc1OC (stereo not given) | 89.8% |
| COc1ccc(C2N(c3ccc(Br)cc3)N=C(C(C)=O)N2[C@H]2[C@H](OC(C)=O)O[C@H](COC(C)=O)[C@@H](OC(C)=O)[C@@H]2OC(C)=O)cc1 (stereo not given in full) | 56.9% |
| Nc1nnc(-c2c[nH]c3ccc(F)cc23)c(-c2c[nH]c3ncccc23)n1 | 51.7% |
| COc1cc(/C=C/C(=O)c2ccc(C(F)(F)F)cc2)ccc1Oc1nc(Nc2ccc(F)cc2)nc(N(C)C)n1 | 57.7% |
| COc1cc2oc(-c3cccc(C(=O)Nc4ccc(Cl)cc4)c3)cc(=O)c2c(OCCNC(=O)CNC(=O)OC(C)(C)C)c1OC | 81% |
| CCN1CCN(c2ccc(NC(=O)Nc3ccc4c(c3F)CCN4c3ccnc(C(=O)NC)c3)cc2C(F)(F)F)CC1 | 95.8% |
| CC(=O)NCC1=C(C)C=C2C(=O)[C@](C)(O)C3(CC3)C(C)=C21 | -91% (active) |

| Structure (SMILES) | growth |
| --- | --- |
| CC(C)CCSc1nc(NC2CC2)c(C#N)c(-c2ccc(C(C)C)cc2)n1 | 98.3% |
| O=C(Nc1ccccc1)Nc1nc2ccccc2s1 | 48.3% |
| COc1ccc(/C=C/C(=O)c2ccc(N3CCN(C)CC3)cc2)c(C(F)(F)F)c1 | -31.4% (active) |
| O=C1Nc2ccc(Cl)cc2/C1=C/c1ccc(OCc2ccc(Br)cc2F)cc1 | 32.5% |
| COc1cc(Cn2c(C(F)(F)F)cc3c(Cl)ncnc32)ccn1 | 0.529% (active) |
| COc1cccc(C(N)=Nc2ccc(OCCCCCCn3cncn3)cc2)c1 | 36.4% |
| COc1cccc(-c2ccc(/C=N/NC(=O)c3[nH]c4ccc(Br)cc4c3-c3ccccc3)o2)c1 | 28.8% |
| O=c1[nH]c2ccccc2cc1CSc1ccc(Nc2nccc(-c3ccc4ccccc4c3)n2)cc1 | 95.7% |
| Cc1nn(-c2ccccc2)c2ncn(CC(=O)N/N=C/c3c[nH]c4ccccc34)c(=O)c12 | 80.7% |
| O=C(c1ccc(O)cc1)C1[C@H](c2ccccc2Br)[C@@H](c2ccccc2)NC12C(=O)Nc1ccc(Cl)cc12 (stereo not given in full) | 6.97% (active) |
| O=C(CS(=O)(=O)c1oc(-c2ccc(Cl)cc2)nc1S(=O)(=O)c1ccccc1)N1CCCC1 | 47.5% |
| CC1(C)CC[C@]2(C(=O)N3CCOCC3)CC[C@]3(C)C(=CC[C@@H]4[C@@]5(C)CC[C@H](NCO)C(C)(C)[C@@H]5CC[C@]43C)[C@H]2C1 | -93.9% (active) |
| O=S(=O)(Nc1ncccn1)c1ccc(-n2c(-c3ccc(Br)cc3)nc(-c3ccccc3)c2-c2ccccc2)cc1 | 34.3% |
| CC(=O)c1ccc(NC(=O)NCn2c(=O)[nH]c3ccccc3c2=O)cc1 | 81.1% |
| N#Cc1c(-c2ccc(F)cc2)nc(SCc2ccc([N+](=O)[O-])cc2)nc1N1CCOCC1 | 62.7% |
| N#Cc1c(NC(=O)c2ccc(C(F)(F)F)cc2)sc2c1CCC(O)=C2 | 13.8% |
| COc1cc2c3c(n(CCCN4CCOCC4)c(=O)c2cc1OC)-c1nc2c(cc1C3=O)OCO2 | -8.82% (active) |
| O=C(CNc1nc(-c2ccccc2)cs1)Nc1cccc(Cl)c1 | 19.8% |
| COc1ccc(Nc2nc(N)n(Cc3cccc(Br)c3)n2)cc1 | 2.3% (active) |
| CCNCCCn1c2c(c3cc(OC)c(OC)cc3c1=O)C(=O)c1cc3c(nc1-2)OCO3 | -15.3% (active) |
